Data on five molecules can be found in PubChem BioAssay.

The structures appear in SMILES notation. Calls of active or inactive are those of the source.

Experiment [1] deals with Human papillomavirus type 1a protein E7 (residues 44-93). Put plainly: small molecules binding HPV E7 44-93 – biochemical, small-molecule microarray, residues 44-93, 635 nm fluorescence, primary screen (AID 1108).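 Also: E7 fragment applied at 1 µg/mL in TBST for 1 h at 4 C; score combines spot fluorescence with its signal to noise ratio.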 To be noted: fluorescence 635 nm, higher = more signal.
The nature of experiment [2]: hepatitis C replication reporter changes, two-sided – Huh7 cells, luciferase reporter, HCV replication inhibitor project, primary screen (AID 1109).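 Also: huh7 hepatoma cells harbouring a luciferase neomycin HCV replicon reporter; luciferase luminescence as measure of HCV replicon replication; test concentration not given here.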 To be noted: Huh7 HCV replicon luciferase reporter, 48 h; higher = more signal. On the technique in general: A reporter such as luciferase makes a cellular process visible.
The target of experiment [3] is Left-right determination factor 2 (Homo sapiens) (UniProt O00292). In words: small molecules binding LEFTY2 protein – biochemical, small-molecule microarray, 635 nm fluorescence scan, primary screen (AID 1110). To be noted: higher = more signal.
Chain of Left-right determination factor 2 (Homo sapiens) (O00292 whole entry, looked up): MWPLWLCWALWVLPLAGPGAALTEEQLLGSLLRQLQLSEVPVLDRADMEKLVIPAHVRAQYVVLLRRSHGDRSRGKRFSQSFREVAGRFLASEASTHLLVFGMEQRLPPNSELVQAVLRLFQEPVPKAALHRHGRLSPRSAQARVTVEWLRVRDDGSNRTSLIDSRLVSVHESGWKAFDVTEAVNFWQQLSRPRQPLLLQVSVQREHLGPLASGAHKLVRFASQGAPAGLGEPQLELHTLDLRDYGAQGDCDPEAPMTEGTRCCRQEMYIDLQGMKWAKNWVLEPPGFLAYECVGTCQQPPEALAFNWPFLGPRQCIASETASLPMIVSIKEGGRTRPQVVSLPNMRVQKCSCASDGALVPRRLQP
Experiment [4] deals with Calmodulin-1 (Homo sapiens) (UniProt P0DP23). In words: small molecules binding calmodulin-1 with EGTA – biochemical, small-molecule microarray, Cy5-labelled CALM1, profiling panel (AID 1111).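 Also: labelled calmodulin applied in Tris saline Tween buffer holding calcium plus EGTA and DTT.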 To be noted: Cy5-CALM1 binding fluorescence, higher = more signal.
For experiment [5] the target is unchanged. Put plainly: small molecules binding Ca-loaded calmodulin-1 – biochemical, small-molecule microarray, Cy5-labelled CALM1, plus calcium, artefact control for SMM control-protein annotation, profiling panel (AID 1112).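 Also: score merges spot fluorescence with signal to noise from triplicate slides.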 To be noted: Cy5-CALM1 binding fluorescence, higher = more signal.
Experiment [6] is described as follows: probe aWnt5a binding to arrayed compounds – biochemical, biotinylated probe, 635/667 nm fluorescence, primary screen (AID 1113).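 Also: score merges 667 nm fluorescence intensity with signal-to-noise per printed feature.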 To be noted: small-molecule microarray, higher = more signal.
A short description of experiment [7]: probe aShh binding to arrayed compounds – biochemical, biotinylated probe, 635/667 nm fluorescence, primary screen (AID 1114).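 Also: probe is biotin-labelled aShh protein from a stem cell growth factor screen; measures binding of labelled protein to compounds printed on the slide; score merges feature fluorescence at 667 nm with signal-to-noise.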 To be noted: small-molecule microarray, higher = more signal.
The nature of experiment [8]: probe aNog binding to arrayed compounds – biochemical, biotinylated probe, 635/667 nm fluorescence, primary screen (AID 1115).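 Also: probe is biotinylated aNog protein used at 0.15 µg/mL for 1 h at 4 C; z-score combines 667 nm fluorescence of each spot with its signal to noise.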 To be noted: small-molecule microarray, higher = more signal.
The target in experiment [9] is Torsin-1A-interacting protein 1 (Homo sapiens) (UniProt Q5JTV8). Put plainly: compound microarray binding of lysate hLAP1 – cell lysate, small-molecule microarray, COS7 lysate, 635/667 nm fluorescence, primary screen (AID 1116). To be noted: 635 nm fluorescence, higher = more signal.
Chain of Torsin-1A-interacting protein 1 (Homo sapiens) (Q5JTV8 whole entry, looked up): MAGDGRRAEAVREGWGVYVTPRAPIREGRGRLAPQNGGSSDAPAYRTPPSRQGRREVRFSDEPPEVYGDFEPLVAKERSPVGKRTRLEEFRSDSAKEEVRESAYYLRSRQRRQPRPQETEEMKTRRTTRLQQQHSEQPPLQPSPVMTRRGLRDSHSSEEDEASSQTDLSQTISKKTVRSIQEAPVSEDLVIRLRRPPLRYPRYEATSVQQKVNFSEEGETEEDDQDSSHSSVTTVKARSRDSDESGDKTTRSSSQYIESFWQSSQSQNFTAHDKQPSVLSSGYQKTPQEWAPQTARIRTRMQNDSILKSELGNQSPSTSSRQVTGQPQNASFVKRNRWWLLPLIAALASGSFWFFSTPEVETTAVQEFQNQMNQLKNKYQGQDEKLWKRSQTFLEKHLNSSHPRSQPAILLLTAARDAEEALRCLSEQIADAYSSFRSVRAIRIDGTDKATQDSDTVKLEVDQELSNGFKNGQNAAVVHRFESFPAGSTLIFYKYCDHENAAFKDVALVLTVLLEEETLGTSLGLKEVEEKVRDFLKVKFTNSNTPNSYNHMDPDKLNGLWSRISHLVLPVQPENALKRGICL
Experiment [10] has as its target Alpha-bungarotoxin (Bungarus multicinctus) (UniProt P60615). Put plainly: compounds binding labelled alpha-BTX control protein – biochemical, small-molecule microarray, Alexa647 label, 635/667 nm fluorescence, artefact control for SMM control protein annotation, profiling panel (AID 1117). To be noted: alpha-BTX-A647 binding fluorescence, higher = more signal.
In the next experiment the target is Albumin (Bos taurus) (UniProt P02769). Put plainly: compounds binding labelled BSA control protein – biochemical, small-molecule microarray, Alexa647 label, 635/667 nm fluorescence, artefact control for SMM control protein annotation, profiling panel (AID 1118).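 Also: score merges 667 nm emission intensity and signal-to-noise per printed compound spot.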 To be noted: BSA-A647 binding, fluorescence 635 nm, higher = more signal.
Chain of Albumin (Bos taurus) (P02769 whole entry, looked up): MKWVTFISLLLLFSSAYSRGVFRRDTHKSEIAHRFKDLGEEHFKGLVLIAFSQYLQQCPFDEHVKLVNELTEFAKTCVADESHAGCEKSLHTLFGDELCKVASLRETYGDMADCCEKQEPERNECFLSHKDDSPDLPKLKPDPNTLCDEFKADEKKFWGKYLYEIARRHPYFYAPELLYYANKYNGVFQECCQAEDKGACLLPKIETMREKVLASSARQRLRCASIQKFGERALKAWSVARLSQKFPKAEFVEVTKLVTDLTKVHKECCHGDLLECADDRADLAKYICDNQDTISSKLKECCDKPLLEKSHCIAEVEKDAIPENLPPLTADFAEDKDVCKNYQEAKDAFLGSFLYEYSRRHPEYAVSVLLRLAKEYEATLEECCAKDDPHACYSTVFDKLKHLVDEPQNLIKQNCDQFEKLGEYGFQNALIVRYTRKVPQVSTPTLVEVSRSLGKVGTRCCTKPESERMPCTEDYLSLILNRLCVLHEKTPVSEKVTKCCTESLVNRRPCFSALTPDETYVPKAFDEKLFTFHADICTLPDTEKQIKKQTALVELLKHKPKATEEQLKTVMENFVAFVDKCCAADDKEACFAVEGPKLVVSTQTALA
A short description of experiment [11]: probe aXIP binding to arrayed compounds – biochemical, NeuroSMM set, 635/667 nm fluorescence, primary screen (AID 1119).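 Also: probe is the protein aXip251-270 applied at 1 µg/mL to compound-printed slides; binding of probe to printed compounds measured as 667 nm fluorescence plus signal to noise.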 To be noted: small-molecule microarray, higher = more signal, called active from +8 up or from −8 down.
Experiment [12] is described as follows: probe aNOTCH3 binding on compound microarray – biochemical, small-molecule microarray, 635/667 nm fluorescence, primary screen (AID 1120).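 Also: probe is a biotin-tagged antibody raised against NOTCH3 rather than NOTCH3 protein; score merges spot fluorescence near 667 nm with spot signal to noise.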 To be noted: higher = more signal.
A short description of experiment [13]: probe aNOTCH2 binding on compound microarray – biochemical, small-molecule microarray, 635/667 nm fluorescence, primary screen (AID 1121).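 Also: score merges feature fluorescence read at 667 nm with its signal to noise.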 To be noted: higher = more signal.
Experiment [14] addresses Carbonic anhydrase 2 (Homo sapiens) (UniProt P00918). In words: compounds binding carbonic anhydrase 2 – biochemical, small-molecule microarray, Alexa647-labelled CAII, profiling panel (AID 1122). To be noted: CAII-A647 binding fluorescence, higher = more signal.
Experiment [15] is described as follows: COS7 lysate on small-molecule microarray, probe aHis, 635 nm (AID 1123).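 Also: z-score combines 667nm fluorescence intensity with signal-to-noise per printed compound spot.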 To be noted: COS7 cell lysate, fluorescence, higher = more signal.
Experiment [16] is described as follows: probe aLAP1 signal on lysate-treated microarray – cell lysate, small-molecule microarray, COS7 lysate, primary screen (AID 1124).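 Also: lysate comes from COS7 cells expressing LAP1 and is applied at 0.3 µg/mL; score merges spot fluorescence near 667 nm with signal-to-noise over triplicate slides.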 To be noted: probe aLAP1, fluorescence, higher = more signal.
The subject of the next experiment is Sam68 (KHDRBS1). Put plainly: compounds binding KHDRBS1 protein – biochemical, small-molecule microarray, 635 nm fluorescence, primary screen (AID 1125).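 Also: score merges 667 nm channel intensity with signal to noise over triplicate slides.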 To be noted: higher = more signal.
Experiment [17] has as its system Chordin-like protein 2 (CHRDL2). In words: compounds binding chordin-like 2 – biochemical, small-molecule microarray, 635 nm fluorescence, primary screen (AID 1126).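 Also: printed compound slides probed with Chrdl2 protein at 4 µg/mL for 1 h at 4 C; score merges 667 nm emission intensity with signal to noise over three replicate slides.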 To be noted: fluorescence 635 nm, higher = more signal.
In experiment [18] the target is Concanavalin-A (Canavalia ensiformis) (UniProt P02866). In words: compounds binding concanavalin A lectin – biochemical, small-molecule microarray, Alexa647 label, 635 nm, artefact control for SMM control protein annotation, primary screen (AID 1127).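 Also: z combines 667 nm emission intensity with signal-to-noise across three replicate slides.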 To be noted: ConA-A647 binding fluorescence, higher = more signal.
Chain of Concanavalin-A (Canavalia ensiformis) (P02866 whole entry, looked up): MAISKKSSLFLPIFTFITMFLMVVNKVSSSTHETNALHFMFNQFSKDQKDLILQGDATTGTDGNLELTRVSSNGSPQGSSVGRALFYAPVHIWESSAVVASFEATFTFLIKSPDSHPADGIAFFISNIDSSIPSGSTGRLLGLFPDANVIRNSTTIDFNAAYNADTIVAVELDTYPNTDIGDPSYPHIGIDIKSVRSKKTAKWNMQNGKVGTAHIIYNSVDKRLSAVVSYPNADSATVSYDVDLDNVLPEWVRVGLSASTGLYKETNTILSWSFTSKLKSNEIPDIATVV

Chain of Alpha-bungarotoxin (Bungarus multicinctus) (P60615 whole entry, looked up): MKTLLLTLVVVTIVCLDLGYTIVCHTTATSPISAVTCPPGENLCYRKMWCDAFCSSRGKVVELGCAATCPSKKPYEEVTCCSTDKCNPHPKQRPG

As for `N#Cc1ccc(NN2C(C(O)c3cccs3)C=CC3C(=O)N(c4ccccc4)C(=O)C32)cc1` (stereo not given), the composite z-score is 0.809 in experiment [1]; 0.268 in [3]; 0.41 in experiment [4]; 0.314 in [5]; 0.0709 in experiment [6]; -0.0977 in experiment [7]. In addition, the composite z-score in experiment [8] is 1.43; in [9], 1.52; in experiment [10], 0.122; with Albumin (Bos taurus), 0.536; in [12], 0.144; in experiment [13], -0.0136. Further, the composite z-score in experiment [14] is 0.817; in experiment [15], 2.28; in experiment [16] it was 0.672; in the experiment on Sam68 (KHDRBS1), 1.01; in experiment [17], -0.0869; in experiment [18], 1.02. Moreover, the z-score in experiment [2] was -0.0582. Also, the composite Z-score in [11] is 0.388 (inactive).

For `O=C1O[C@H](c2ccccc2)[C@H](c2ccccc2)N2[C@H]1[C@@H](C(=O)O)[C@]1(C(=O)Nc3ccc(C#CC4=CCCCC4)cc31)[C@H]2c1ccc(OCCO)cc1`, the composite z-score is 1.22 in [1]; 0.659 in experiment [3]; 0.447 in experiment [4]; 0.166 in experiment [5]; 0.055 in experiment [6]; -0.304 in experiment [7]. The composite z-score in experiment [8] is 1.17; in experiment [9] it was 1.09; in experiment [10], 2.81; with Albumin (Bos taurus) it was 0.638; in experiment [12], 0.133; in experiment [13] it was -0.0523. Also, the composite z-score in experiment [14] stood at 0.537; in experiment [15], 2.01; in experiment [16] it was 1.48; in the experiment with Sam68 (KHDRBS1), 1.29; in experiment [17], 0.494; in experiment [18] it was 1.18. The z-score in experiment [2] is -1.69. In [11], the composite Z-score was 0.0759 (inactive).

For `CC(C)(C)N1CC=CC23O[C@@H]4C=CCOC(=O)[C@@H]4[C@H]2C(=O)N(CCCCCO)[C@@H]3C1=O` (stereo not given in full), the composite z-score was -1.2 in [1]; -0.788 in [3]; -0.821 in [4]; -0.0669 in [5]; -0.169 in experiment [6]; -0.221 in experiment [7]. Besides, the composite z-score was 1.03 in [8]; 2.1 in experiment [9]; -1.45 in [10]; 0.485 with Albumin (Bos taurus); -0.406 in [12]; -0.229 in experiment [13]. The composite z-score was 0.82 in experiment [14]; 0.121 in [15]; 1.25 in [16]; -0.87 in the experiment with Sam68 (KHDRBS1); -0.612 in experiment [17]; -2.63 in experiment [18]. The z-score in [2] is -0.394. Besides, the composite Z-score in [11] is 1.1 (inactive).

On to `[N-]=[N+]=NCc1ccccc1C[C@]1(C(=O)O)N=C(c2ccc(OCCCO)cc2)O[C@H]1c1ccccc1`, for which the composite z-score in experiment [1] was 0.903; in [3], -1.18; in experiment [4], 1.17; in [5] it was 0.671; in experiment [6], -0.096; in experiment [7] it was -0.0626. Further, the composite z-score in experiment [8] is 1.29; in experiment [9], 3.14; in experiment [10], 0.966; with Albumin (Bos taurus) it was 0.954; in experiment [12], -0.0414; in [13], -0.0633. Also, the composite z-score in [14] was 0.685; in [15] it was 1.79; in experiment [16] it was 0.249; with Sam68 (KHDRBS1), 0.52; in experiment [17], -0.741; in experiment [18], 1.11. In [2], the z-score is -0.748. Also, in [11], the composite Z-score was -0.37 (inactive).

Turning to `CN1CCC(CCCO)=CC1c1ccc(CN2CCCC2)cc1` (stereo not given), the composite z-score in experiment [1] was 1.25; in experiment [3], 1.3; in experiment [4], -0.561; in experiment [5] it was -0.938; in [6], 0.0215; in experiment [7], 0.441. The composite z-score in experiment [8] was 0.215; in [9] it was 1.49; in [10], 1.34; in the experiment with Albumin (Bos taurus), -0.225; in [12], 0.29; in experiment [13] it was 0.0088. In addition, the composite z-score in experiment [14] came out at 0.665; in experiment [15], 1.46; in experiment [16] it was 0.714; in the experiment with Sam68 (KHDRBS1) it was 1.32; in experiment [17], 1.5; in experiment [18], 0.776. Moreover, in experiment [2], the z-score was -1.94. For the same molecule, the composite Z-score in experiment [11] is -0.554 (inactive).
